Screens from PubChem BioAssay.
This is a sample that favours compounds with a hit; in the whole collection about 7.1% have one here.
ATXN2 expr inh = ATXN2 expression inhibition; Potency, µM (series often up to 57 µM), for the others: at the highest dose activity change, negative = inhibition, hits mostly inhibitors; HEK-293 ATXN2-luciferase reporter, luminescence, 24 h; 360,000 compounds, 0.72% hits; AID 1745845; note: potency is the fitted concentration of half-maximal effect; % is set by controls: 0 for no effect and ±100 for the full control effect; nearly all actives have a fitted effect of over 55% in size
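ATXN2-luciferase reporter cells (luciferase flanked by upstream and downstream ATXN2 gene portions) were treated 24 h at 37 °C with compounds at up to 57 uM. SteadyGlo luminescence gave expression; GF-AFC fluorescence gave viability.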
SW480 rerep = DNA re-replication induction in SW480 cells. Potency, µM (top dose mostly 46.1 µM), inactives show at the highest dose re-replication activation, actives largely listed as activators. 340,000 compounds, 1.8% hits. SW480 DNA re-replication, Hoechst DNA content imaging, 48 h; note: potency is the fitted concentration of half-maximal effect; % of control where 0% means no effect; nearly all actives have a fitted effect of over 55% in size
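250 cells/well; 23 nL cpd via pin tool; 48 hr, 37 C, 5% CO2; Hoechst 40 min; imager read of total nuclear intensity, ex 405/em 500-530 nm.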
PINK1 modulator = changes PINK1 expression; 410,000 compounds, 0.2% hits; Potency, µM (doses to about 76.6 µM), for inactives: top-dose activation (PINK1 increase), usual class: activators; PINK1 immunofluorescence, high-content cytometry, 24 h; active = well fitted activation curve with a large enough effect; inconclusive = small, poorly fitted or top-dose-only effect; cell line not stated here; note: potency is the fitted concentration of half-maximal effect; % of control where 0% means no effect; nearly all actives have a fitted effect of over 65% in size
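Stable cell line, 250 cells/well, 12 h attachment; compounds pinned at 5 concentrations, 24 h; CCCP control. Fixed with nuclear dye, primary antibodies 12 h at 10 degrees C, secondary plus cell stain; laser-scanning cytometer read.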
IL-1B inflam inh = blocks inflammasome-driven IL-1 beta release; AID 743279; THP-1 LPS/ATP IL-1B secretion, AlphaLISA, 16 h; stronger effect = lower value; 360,000 compounds, 4.7% hits; activity change, % at 57.5 µM; in the data active = activity change below about -50%; inconclusive = mostly about -30% to -49%; note: % is set by controls: 0 for no effect and ±100 for the full control effect
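THP-1 cells pretreated 1 hr with compounds (up to 57.5 uM final), then stimulated with LPS (250 ng/mL final) plus ATP (1.25 mM final); secreted IL-1B measured by AlphaLISA after 16 hr, decreased signal indicating inhibition.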
ATXN viability = cell viability loss in ATXN counter-screen. Potency, µM (doses to about 56.7 µM), usual class: cytotoxic. 400,000 compounds, 0.49% hits. AID 651635. S2 cells (HEK-293 line with an ATXN2-luciferase reporter) viability, CellTiter-Fluor protease fluorescence, 24 h; note: potency is the fitted concentration of half-maximal effect; nearly all actives have a fitted effect of over 40% in size
MCF10A rerep = DNA re-replication induction in MCF 10a cells; MCF 10A DNA re-replication, Hoechst nuclear intensity, 48 h; Potency, µM (top dose mostly 46.1 µM), inactives show at the top dose activity, positive = re-replication, most hits filed as activators; 350,000 compounds, 2.9% hits; AID 624296; note: potency is the fitted concentration of half-maximal effect; % of control where 0% means no effect; nearly all actives have a fitted effect of over 50% in size
Starred values were filed as active, the others as inactive; [ ] = dose if it differs, or a comment. Unless noted, calls come from the whole dose curve; as a rule, active = well fitted curve in the direction sought with a large enough effect; inconclusive = small, poorly fitted or top-dose-only effect, or another doubt; inactive = no such curve, though single readings can be large; an effect the other way counts as inactive or inconclusive.

`N#CC(C#N)=C1NC2(CCCCC2)Cc2ccccc21` gave SW480 rerep -8%, PINK1 modulator 1%, IL-1B inflam inh 5, ATXN viability inactive and MCF10A rerep 12%.
CCOC(=O)c1c(NC(C)=O)c2c3c(sc2n1Cc1cccc(Cl)c1)CCCC3 was read as PINK1 modulator -1%.
For CCCCn1nnnc1C(c1cc2ccccc2o1)N1CCCCC1 (centres undefined) the results were ATXN2 expr inh -12%, PINK1 modulator 2%, IL-1B inflam inh -8 and ATXN viability inconclusive.
Screening C=CCOc1c(Br)cc(/C=N/n2c(CC)n[nH]c2=S)cc1Br returned ATXN2 expr inh -9%, SW480 rerep inconclusive, PINK1 modulator 9%, IL-1B inflam inh -8, ATXN viability inactive and MCF10A rerep 16µM*.
Screening Cc1cccc(CCN(CC(=O)NC2CCCCC2)C(=O)c2csnn2)c1 returned ATXN2 expr inh -3%[11.3 µM], SW480 rerep 5%, PINK1 modulator 0%, IL-1B inflam inh 1, ATXN viability inactive and MCF10A rerep -3%.
`O=C(Nc1ccc(Cl)cc1)C1Cc2c(-c3cccc(F)c3)ccnc2O1` (centres undefined) gave ATXN2 expr inh 0%, PINK1 modulator inconclusive, IL-1B inflam inh -64* and ATXN viability inconclusive.
Screening Cc1cccc2cc(CN(CCCN(C)C)C(=S)NCCc3ccccc3)c(=O)[nH]c12 returned ATXN2 expr inh -15%, SW480 rerep 3%, PINK1 modulator 0%, IL-1B inflam inh -51*, ATXN viability inactive and MCF10A rerep 1%.
`OC(COc1ccc2ccccc2c1Br)Cn1cnc(-c2ccccc2)c1` (centres undefined) gave ATXN2 expr inh inconclusive, SW480 rerep 11%, PINK1 modulator 0%, IL-1B inflam inh -96*, ATXN viability inconclusive and MCF10A rerep inconclusive.
`COC(=O)C1CCN(Cc2cn(Cc3ccccc3)nc2-c2cc3ccccc3o2)CC1` gave SW480 rerep 7%, PINK1 modulator 2%, IL-1B inflam inh -17, ATXN viability inactive and MCF10A rerep -2%.
Screening O=[N+]([O-])c1ccc(O)c(-c2cc(C(F)(F)F)nc(-c3ccccc3)n2)c1 returned SW480 rerep 15%, PINK1 modulator inconclusive, IL-1B inflam inh -62*, ATXN viability inconclusive and MCF10A rerep inconclusive.
O=P(O)(O)OC(CO)CO was read as ATXN viability inactive.
Screening O=C(CCSc1ccccc1Cl)Nc1cccc([N+](=O)[O-])c1 returned SW480 rerep inconclusive, PINK1 modulator 3%, IL-1B inflam inh -150*, ATXN viability inactive and MCF10A rerep inconclusive.
`CC(/C=N/NC(=O)c1cc(-c2ccncc2)nc2ccccc12)=C\c1ccco1` gave ATXN2 expr inh -7%, SW480 rerep 0.92µM*, PINK1 modulator 14%[38.3 µM], IL-1B inflam inh 10, ATXN viability inactive and MCF10A rerep inconclusive.
`COc1ccc(NC(=O)c2csc(Cc3ccc(Cl)cc3)n2)cc1` gave ATXN2 expr inh -19%, SW480 rerep -6%, PINK1 modulator 0%, IL-1B inflam inh -4, ATXN viability inactive and MCF10A rerep 12%.
Screening CN(C)c1ncnc2c1ccn2C1OC(CO)C(O)C1O (centres undefined) returned ATXN2 expr inh 1%, SW480 rerep 15µM*, PINK1 modulator -5%, IL-1B inflam inh -29, ATXN viability inactive and MCF10A rerep 2.3µM*.
`COc1ccc(C(=O)CCNc2ccc3c(c2)OCCO3)cc1` gave ATXN2 expr inh 15%, SW480 rerep inconclusive, PINK1 modulator 3%, IL-1B inflam inh -53*, ATXN viability inactive and MCF10A rerep 23µM*.
Screening CCn1cc(C(=O)NCCc2ccc(OC)c(OC)c2)c(=O)c2cc(S(=O)(=O)N3CCc4ccccc4C3)ccc21 returned ATXN2 expr inh -9%, PINK1 modulator 2% and ATXN viability inactive.
Screening COc1ccccc1CNC(=O)c1ccc(N2Cc3cccc(OC)c3Oc3ncccc32)s1 returned PINK1 modulator 0%.
`CCCN1C[C@@H](C)[C@@H](OC)CN(C)C(=O)c2ccc(NC(=O)c3cccc(F)c3)cc2OC[C@H]1C` gave IL-1B inflam inh 17.
COc1cccc(N2CCN(C(=O)c3ccc4c(Cl)c5c(nc4c3)CCCC5)CC2)c1 was read as ATXN2 expr inh 11%, PINK1 modulator 2% and ATXN viability inconclusive.
COc1cccc2c1C(=O)/C(=C\c1ccc(N(C)C)cc1)C2 was read as PINK1 modulator 9%.
For CCOC(=O)Nc1ccc(S(=O)(=O)N2CCOCC2)cc1 the results were ATXN2 expr inh 2%, SW480 rerep -7%, PINK1 modulator -3%, IL-1B inflam inh -5, ATXN viability inactive and MCF10A rerep 5%.
Screening CCc1nc(N2CCC3(CC2)OCCO3)c2nnn(Cc3ccccc3)c2n1 returned ATXN2 expr inh -23%, SW480 rerep -1%, PINK1 modulator 1%, IL-1B inflam inh inconclusive, ATXN viability inactive and MCF10A rerep 1%.
Screening CSCCC(C(=O)Nc1c(C)cccc1C)n1c(-c2ccc(-c3ccccc3)cc2)nc2ccccc21 (centres undefined) returned IL-1B inflam inh -9.
For C=CCc1ccccc1OCC(O)CNC1CCCC1 (centres undefined) the results were SW480 rerep 0%, PINK1 modulator -1%, IL-1B inflam inh -18, ATXN viability inactive and MCF10A rerep 0%.
Screening Cc1ccc(Cc2c(C)nc3nc(SCC(=O)NCc4ccco4)nn3c2C)cc1 returned ATXN2 expr inh -6%, SW480 rerep inconclusive, PINK1 modulator 3%, IL-1B inflam inh 46, ATXN viability inconclusive and MCF10A rerep 6.5µM*.
Screening N#CC1=C(N)Oc2cc(O)c(C=Nc3ccccc3)cc2C1c1ccccc1 (centres undefined) returned ATXN2 expr inh inconclusive, SW480 rerep 26%, PINK1 modulator -1%, IL-1B inflam inh 9, ATXN viability inconclusive and MCF10A rerep 4.1µM*.
`Cc1ccc(/C=N/NC(=O)c2ccc(N(C)S(=O)(=O)c3ccccc3)cc2)cc1` gave ATXN2 expr inh -18%, SW480 rerep inconclusive, PINK1 modulator -3%, IL-1B inflam inh -53*, ATXN viability inactive and MCF10A rerep 20%.
